“And” between values parts separate entries of the source, which are not always exact repeats. Identical values can stand only once. Records with an inconclusive call do not appear. Values without a mark were called inactive. The source made the active and inactive calls. Calls come from the whole dose curve.
Assay: Nuclear factor erythroid 2-related factor 2/antioxidant responsive element (Nrf2/ARE) small molecule agonists: luciferase reporter gene qHTS assay in human keratinocytes (AID 1919969); note: nearly all actives have a fitted effect of over 35% in size
Conditions: KeratinoSens HaCaT ARE-luciferase, luminescence, 24 h; series mostly up to 92.4 µM; activity, positive = activation: at the top concentration
Source text: National Center for Advancing Translational Sciences [NCATS]
Division of Preclinical Innovation [DPI]
U.S. Environmental Protection Agency [EPA]
National Institutes of Environmental Health Sciences [NIEHS]
National Toxicology Program [NTP]
U.S. Food and Drug Administration [FDA]
Oxidative stress has been implicated in the pathogenesis of a variety of diseases ranging from cancer to neurodegeneration. The antioxidant response element (ARE) signaling pathway plays an important role in the amelioration of oxidative stress. The KeratinoSens (Givaudan, Switzerland) is an in vitro test method which quantifies luciferase induction as a measure of activation of Keap1-Nrf2-antioxidationt/electrophile response element (ARE) dependant pathway in HaCaT human keratinocytes stably transfected with a selectable plasmid. The KeratinoSens assay is a cell-based assay with a reporter cell line to detect potential skin sensitizers by their ability to induce the Nrf2/ARE-response. The activation of the report gene under culture conditions can be detected by ONE-Glo Luciferase Assay System (Promega, Madison, WI). This cell line has been used to screen the Tox21 10K compound library to identify agonists that induce oxidative stress. The cytotoxicity of the Tox21 compound library against the KS-ARE cell line was tested in parallel by measuring the cell viability using CellTiter- Fluor assay system (Promega, Madison, WI) in the same wells.
HaCaT derived cell line KeratinoSens were dispensed at 1,500 cells/5uL/well in 1536-well white wall/solid bottom plates using a Multidrop Combi (ThermoFisher Scientific, Waltham, MA) dispenser. After the assay plates were incubated at 37 C/5% CO2 for 5 h, 23 nL of compounds dissolved in DMSO, positive controls or DMSO only was transferred to the assay plate by a pintool workstation (Kalypsys, San Diego, CA). The plates were incubated at 37 C/5% CO2 for 23 h, followed by addition of 1uL/well of CellTiter-Fluor reagent into the assay plates using a Flying Reagent Dispenser (Aurora Discovery, San Diego, CA) for cell viability readout that measures cytotoxicity. After 1 h incubation at 37 C/5% CO2 the fluorescence intensity was measured using a ViewLux (PerkinElmer, Shelton, CT) plate reader. Then 4uL/well of One-Glo were added using a Flying Reagent Dispenser. After the plates were incubated at room temperature for 30 min, the luminescence intensity in the assay plates was measured using ViewLux plate reader.
% is set by controls: 0 for no effect and ±100 for the full control effect; potency is the fitted concentration of half-maximal effect.

Row | Compound | activity, positive = activation | Potency
1 | CC(COCCO)OCCO (stereo not given) | 5.04% | –
2 | CC(C)(O)C(=O)O | -5.01% | –
3 | Cc1cncc(C)c1 | -6.94% | –
4 | CCCCC(=O)N(C)C | -12.5% | –
5 | CC(C)OC(=O)C(O)(CC(=O)O)CC(=O)O | 12.7% | –
6 | Oc1ccc(O)c2c(O)cccc12 | -5.87% | –
7 | [O-][n+]1ccc(Cl)cc1 | -6.56% | –
8 | C=CCOCC(O)CO (stereo not given) | -8.75% | –
9 | c1ccsc1 | -4.53% | –
10 | CC(=N\O)/C(C)=N/O | -5.48% | –
11 | CC(C)CCOCCC(C)C | 5.92% | –
12 | NCc1ccc(S(N)(=O)=O)cc1 | -2.77% [at 42.5 µM] | –
13 | N[C@@H](CSSC[C@H](N)C(=O)O)C(=O)O | – | 376 nM (active)
14 | Cl/C(=C\n1cncn1)c1ccc(Cl)cc1Cl | -0.0809% [at 42.5 µM] | –
15 | CC(C)OC(=O)CCCCC(=O)OC(C)C | -0.622% | –
16 | C1=COCCC1 | -5.28% | –
17 | COc1ccc(NC(C)=O)cc1 | -7.66% | –
18 | CC(C)C(=O)OC(=O)C(C)C | -9.49% | –
19 | O=[N+]([O-])c1ccc2c(c1)Cc1ccccc1-2 | 10.9% | –
20 | O=C(O)c1ccc(OCCN2CCCCC2)cc1 | -1.68% [at 42.5 µM] | –

Row | Compound | activity, positive = activation | Potency
21 | O=C(O)CN(CCN(CC(=O)O)CC(=O)O)CCN(CC(=O)O)CC(=O)O | -0.151% [at 19 µM] | –
22 | COc1cccc(OC)c1C(=O)O | -1.03% | –
23 | Nc1ncnc2c1ncn2[C@@H]1O[C@H](COP(=O)(O)O)[C@@H](O)[C@H]1O | -1.44% [at 42.5 µM] | –
24 | CC(C)(CCC(=O)O)C(=O)O | -0.868% | –
25 | CCCc1c2oc(C(=O)O)cc(=O)c2cc2c(=O)cc(C(=O)O)n(CC)c12 | 0.453% [at 42.5 µM] | –
26 | C=C[Si](OC(=C)C)(OC(=C)C)OC(=C)C | 2.33% | –
27 | O=C1C(c2[nH]c3ccc(S(=O)(=O)O)cc3c2O)=Nc2ccc(S(=O)(=O)O)cc21 | 0.679% | –
28 | OC[C@H]1O[C@@](CO)(O[C@H]2O[C@H](CO)[C@@H](O)[C@H](O)[C@H]2O)[C@@H](O)[C@@H]1O | – | inactive
29 | CC(C)(c1cc(Br)c(OCC(Br)CBr)c(Br)c1)c1cc(Br)c(OCC(Br)CBr)c(Br)c1 (stereo not given) | 1.19% [at 42.5 µM] | –
30 | C=C(C)[C@H]1CC=C(C)CC1 | -14% | –
31 | CC(=O)OC/C=C/c1ccccc1 | 0.644% | –
32 | NC(=O)NNC(N)=O | -16.3% | –
33 | CCc1occc(=O)c1O | 4.53% | –
34 | CCn1cc(C(=O)O)c(=O)c2cnc(N3CCNCC3)nc21 | 3.58% [at 42.5 µM] | –
35 | Nc1ccc(O)cc1 | – | 28400 nM (active)
36 | OCCN1CCNCC1 | 12.1% | –
37 | Nc1ccccc1N | – | 31.4 µM (active) and 7.7 µM (active)
38 | COc1ccccc1NC(=O)CC(C)=O | – | inactive
39 | COC(=O)/C=C/c1ccccc1 | -3.52% | –
40 | CC(C)(c1ccccc1)c1ccc(Nc2ccc(C(C)(C)c3ccccc3)cc2)cc1 | 3.76% | –

From PubChem BioAssay (Tox21)
